The full data set covers some 7,900 targets. This sample favours those with a hit. About 0.6% of all pairs of compound and target were hits. Unmarked numbers belong to inactive results.
Assays:
Assay in all cases: log2 fold change, soluble protein after heating vs DMSO (PISA); higher = thermal stabilisation; K562 cells, 10 uM, 30 min; active = over 0.2 and 3.5 SD of the protein, either way, in both replicates (recomputed)
erlotinib = compound: C#Cc1cccc(Nc2ncnc3cc(OCCOC)c(OCCOC)cc23)c1 [erlotinib]
Procedure, shortened: (§1)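 Soluble protein was defined as the supernatant after 21,000xg for 90 min. It came from K562 cells at 2×10^6 cells/mL given 10 μM compound for 30 min, heated in aliquots for 3 min across 48°C-58°C, pooled, and extracted in PBS with 0.5% NP-40 at 4°C, and was quantified by TMTpro 16plex LC-MS/MS with equalised channel sums. Thermal stability against control samples, from duplicates, is reported as log2 fold change.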

[1] = compound: C/C(=N\NC(=O)C1=CC(=CC=C1)S(=O)(=O)N2CCOCC2)/C3=C(C=CC(=C3)Cl)O
Procedure, shortened: as §1

[2] = compound: C1=CC(=CC=C1C2=NC3=C(N2)C=C(C=C3)C(=O)N)OC4=CC=C(C=C4)Cl
Procedure, shortened: as §1

[3] = compound: C1=CC2=C(C=CC(=C2)/C=C\3/C(=O)NC(=NCC4=CC=CS4)S3)N=C1
Procedure, shortened: as §1

[4] = compound: C1=CC2=NC=CN=C2C=C1/C=C/3\C(=O)NC(=O)S3
Procedure, shortened: as §1

[5] = compound: C1=CC=C2C(=C1)C3=NNC4=CC=CC(=C43)C2=O
Procedure, shortened: as §1

[6] = compound: C1CCN(C1)C(=O)NC2=CC=CC(=C2)NC3=NC=C(C(=N3)NCCC4=CN=CN4)Br
Procedure, shortened: as §1

[7] = compound: C1CN(CCC1(CC2=CC=C(C=C2)Cl)N)C3=NC=NC4=C3C=CN4
Procedure, shortened: as §1

[8] = compound: C1=CC(=C(C=C1Cl)C2=NC3=NC=CN=C3C(=N2)NC4=CC=NC=C4)F
Procedure, shortened: as §1

[9] = compound: C1=CC=C(C=C1)C2=NC(=C(N2)C3=CC=NC=C3)C4=CC(=C(C=C4)Cl)O
Procedure, shortened: as §1

Sequence of UniProt P50213 (P50213 whole entry, looked up): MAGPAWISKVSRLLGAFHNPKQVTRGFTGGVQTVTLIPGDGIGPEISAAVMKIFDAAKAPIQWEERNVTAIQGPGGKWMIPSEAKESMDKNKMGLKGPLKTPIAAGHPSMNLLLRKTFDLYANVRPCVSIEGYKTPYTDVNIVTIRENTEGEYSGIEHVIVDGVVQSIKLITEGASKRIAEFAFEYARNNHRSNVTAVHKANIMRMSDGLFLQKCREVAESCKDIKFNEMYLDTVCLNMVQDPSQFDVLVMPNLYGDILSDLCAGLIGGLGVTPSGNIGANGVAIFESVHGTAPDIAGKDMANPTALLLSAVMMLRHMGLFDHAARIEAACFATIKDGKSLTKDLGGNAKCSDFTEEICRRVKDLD
Sequence of UniProt Q9BVP2 (Q9BVP2 whole entry, looked up): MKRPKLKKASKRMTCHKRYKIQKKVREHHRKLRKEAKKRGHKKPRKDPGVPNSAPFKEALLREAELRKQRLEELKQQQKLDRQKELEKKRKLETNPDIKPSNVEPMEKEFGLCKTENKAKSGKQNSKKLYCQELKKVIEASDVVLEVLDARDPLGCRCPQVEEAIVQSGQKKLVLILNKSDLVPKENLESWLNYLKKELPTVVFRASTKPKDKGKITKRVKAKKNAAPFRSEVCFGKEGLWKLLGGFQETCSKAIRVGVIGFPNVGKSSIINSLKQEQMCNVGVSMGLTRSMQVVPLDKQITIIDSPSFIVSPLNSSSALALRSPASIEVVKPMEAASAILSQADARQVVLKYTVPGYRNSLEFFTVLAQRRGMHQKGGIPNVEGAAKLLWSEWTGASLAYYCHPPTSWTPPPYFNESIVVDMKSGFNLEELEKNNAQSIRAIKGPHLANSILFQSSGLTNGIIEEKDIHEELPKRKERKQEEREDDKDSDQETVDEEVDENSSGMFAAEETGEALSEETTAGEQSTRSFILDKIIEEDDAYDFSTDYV
Sequence of UniProt Q9Y324 (Q9Y324 whole entry, looked up): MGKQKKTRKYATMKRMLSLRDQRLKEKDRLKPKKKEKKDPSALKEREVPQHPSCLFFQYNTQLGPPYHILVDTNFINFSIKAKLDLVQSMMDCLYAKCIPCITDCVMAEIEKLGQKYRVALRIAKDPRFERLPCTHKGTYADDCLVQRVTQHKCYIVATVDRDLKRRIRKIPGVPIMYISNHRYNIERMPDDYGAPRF
Sequence of UniProt Q14956 (Q14956 whole entry, looked up): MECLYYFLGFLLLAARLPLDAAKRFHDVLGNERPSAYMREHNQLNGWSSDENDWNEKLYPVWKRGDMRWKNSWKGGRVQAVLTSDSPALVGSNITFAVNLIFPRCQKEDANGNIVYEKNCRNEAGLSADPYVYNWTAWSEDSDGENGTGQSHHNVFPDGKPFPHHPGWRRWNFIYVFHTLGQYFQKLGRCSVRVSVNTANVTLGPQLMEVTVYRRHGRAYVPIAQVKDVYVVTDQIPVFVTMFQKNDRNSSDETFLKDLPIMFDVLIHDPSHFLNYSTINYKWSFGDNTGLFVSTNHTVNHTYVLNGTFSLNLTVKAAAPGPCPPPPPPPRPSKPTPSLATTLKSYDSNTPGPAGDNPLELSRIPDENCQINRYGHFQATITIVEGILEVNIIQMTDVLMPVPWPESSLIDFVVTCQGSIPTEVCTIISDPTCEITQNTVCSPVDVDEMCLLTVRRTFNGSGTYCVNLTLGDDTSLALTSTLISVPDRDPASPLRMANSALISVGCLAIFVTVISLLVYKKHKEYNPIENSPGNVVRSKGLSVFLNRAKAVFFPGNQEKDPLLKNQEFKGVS
Sequence of UniProt Q13227 (Q13227 whole entry, looked up): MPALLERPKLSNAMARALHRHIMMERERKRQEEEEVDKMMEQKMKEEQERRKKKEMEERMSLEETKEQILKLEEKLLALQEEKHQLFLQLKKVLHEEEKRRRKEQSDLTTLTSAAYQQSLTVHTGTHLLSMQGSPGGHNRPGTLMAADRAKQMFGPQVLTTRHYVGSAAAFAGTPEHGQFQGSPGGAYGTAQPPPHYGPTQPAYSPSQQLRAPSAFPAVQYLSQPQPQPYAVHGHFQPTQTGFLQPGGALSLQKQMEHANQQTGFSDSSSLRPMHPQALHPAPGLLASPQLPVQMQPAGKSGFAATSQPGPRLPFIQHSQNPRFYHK
Sequence of UniProt I6L899 (I6L899 whole entry, looked up): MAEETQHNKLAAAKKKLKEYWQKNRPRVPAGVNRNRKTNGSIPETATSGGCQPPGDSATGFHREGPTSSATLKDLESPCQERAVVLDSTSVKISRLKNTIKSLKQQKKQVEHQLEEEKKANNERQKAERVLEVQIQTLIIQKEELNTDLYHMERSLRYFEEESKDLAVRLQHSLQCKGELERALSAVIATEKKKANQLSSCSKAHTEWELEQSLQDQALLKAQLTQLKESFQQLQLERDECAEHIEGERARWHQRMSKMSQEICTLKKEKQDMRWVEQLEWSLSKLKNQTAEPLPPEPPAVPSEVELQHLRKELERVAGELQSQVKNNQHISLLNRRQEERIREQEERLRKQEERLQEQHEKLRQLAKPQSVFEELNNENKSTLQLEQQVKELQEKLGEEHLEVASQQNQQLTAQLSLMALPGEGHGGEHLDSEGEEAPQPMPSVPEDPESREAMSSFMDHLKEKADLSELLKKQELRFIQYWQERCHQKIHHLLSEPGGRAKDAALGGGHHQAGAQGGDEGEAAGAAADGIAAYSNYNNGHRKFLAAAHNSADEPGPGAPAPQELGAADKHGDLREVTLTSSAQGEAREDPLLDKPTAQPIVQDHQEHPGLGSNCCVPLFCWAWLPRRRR
Sequence of UniProt A6NDN3 (A6NDN3 whole entry, looked up): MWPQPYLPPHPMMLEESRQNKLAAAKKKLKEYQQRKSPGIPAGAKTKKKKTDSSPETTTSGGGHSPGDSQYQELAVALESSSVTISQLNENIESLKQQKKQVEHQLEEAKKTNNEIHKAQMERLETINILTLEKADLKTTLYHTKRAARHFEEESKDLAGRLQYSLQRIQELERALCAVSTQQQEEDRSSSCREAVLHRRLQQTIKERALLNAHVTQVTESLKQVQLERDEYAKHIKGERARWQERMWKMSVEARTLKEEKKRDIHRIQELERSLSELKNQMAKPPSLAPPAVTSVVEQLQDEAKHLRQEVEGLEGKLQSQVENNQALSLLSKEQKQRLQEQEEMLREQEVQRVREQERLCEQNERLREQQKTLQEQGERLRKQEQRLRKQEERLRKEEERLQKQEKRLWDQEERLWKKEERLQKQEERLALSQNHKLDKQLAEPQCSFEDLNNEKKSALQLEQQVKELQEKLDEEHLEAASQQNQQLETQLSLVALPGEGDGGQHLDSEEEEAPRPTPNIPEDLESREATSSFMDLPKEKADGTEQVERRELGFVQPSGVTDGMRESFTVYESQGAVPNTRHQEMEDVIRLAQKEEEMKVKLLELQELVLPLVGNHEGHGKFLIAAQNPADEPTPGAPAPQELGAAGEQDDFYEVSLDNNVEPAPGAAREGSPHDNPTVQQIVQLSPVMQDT
Sequence of UniProt O14526 (O14526 whole entry, looked up): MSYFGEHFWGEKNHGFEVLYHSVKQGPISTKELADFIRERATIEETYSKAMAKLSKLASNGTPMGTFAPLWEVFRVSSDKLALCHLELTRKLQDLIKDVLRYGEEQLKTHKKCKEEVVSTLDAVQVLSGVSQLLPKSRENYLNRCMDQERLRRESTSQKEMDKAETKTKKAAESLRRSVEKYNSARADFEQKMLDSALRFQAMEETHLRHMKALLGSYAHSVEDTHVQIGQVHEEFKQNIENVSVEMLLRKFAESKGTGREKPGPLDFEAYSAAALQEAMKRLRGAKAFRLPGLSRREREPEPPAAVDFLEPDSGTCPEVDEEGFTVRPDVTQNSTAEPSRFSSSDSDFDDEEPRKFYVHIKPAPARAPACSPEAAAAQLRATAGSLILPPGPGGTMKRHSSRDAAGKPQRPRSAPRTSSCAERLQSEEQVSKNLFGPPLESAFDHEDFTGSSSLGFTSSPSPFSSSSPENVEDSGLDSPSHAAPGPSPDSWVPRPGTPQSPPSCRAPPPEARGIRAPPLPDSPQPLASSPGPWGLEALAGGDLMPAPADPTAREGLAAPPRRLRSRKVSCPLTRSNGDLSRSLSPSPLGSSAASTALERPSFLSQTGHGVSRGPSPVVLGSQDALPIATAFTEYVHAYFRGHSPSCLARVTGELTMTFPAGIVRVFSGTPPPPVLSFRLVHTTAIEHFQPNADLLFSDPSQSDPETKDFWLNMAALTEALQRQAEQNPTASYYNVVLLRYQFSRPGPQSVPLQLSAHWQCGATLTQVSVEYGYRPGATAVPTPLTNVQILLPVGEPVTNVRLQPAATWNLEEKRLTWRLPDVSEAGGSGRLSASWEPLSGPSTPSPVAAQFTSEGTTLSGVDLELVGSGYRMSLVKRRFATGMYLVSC
Sequence of UniProt Q7Z4Q2 (Q7Z4Q2 whole entry, looked up): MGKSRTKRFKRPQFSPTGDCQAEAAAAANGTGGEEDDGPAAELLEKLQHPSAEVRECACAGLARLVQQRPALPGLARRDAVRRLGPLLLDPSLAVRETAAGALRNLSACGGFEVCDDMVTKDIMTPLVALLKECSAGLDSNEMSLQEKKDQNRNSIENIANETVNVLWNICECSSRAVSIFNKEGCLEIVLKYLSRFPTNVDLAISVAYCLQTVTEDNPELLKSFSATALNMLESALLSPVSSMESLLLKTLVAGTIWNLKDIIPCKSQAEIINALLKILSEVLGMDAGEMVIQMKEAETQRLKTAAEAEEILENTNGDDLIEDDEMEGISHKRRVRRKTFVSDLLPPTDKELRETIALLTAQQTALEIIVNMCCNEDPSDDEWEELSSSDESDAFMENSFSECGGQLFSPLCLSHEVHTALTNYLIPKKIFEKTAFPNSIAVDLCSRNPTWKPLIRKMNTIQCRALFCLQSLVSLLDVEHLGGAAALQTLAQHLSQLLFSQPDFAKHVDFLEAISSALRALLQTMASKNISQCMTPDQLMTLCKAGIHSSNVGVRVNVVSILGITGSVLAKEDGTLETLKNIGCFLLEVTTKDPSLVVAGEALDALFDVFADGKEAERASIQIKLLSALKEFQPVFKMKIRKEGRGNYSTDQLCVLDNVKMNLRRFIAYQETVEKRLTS

Row | Target | log2 fold change (erlotinib) | log2 fold change [1] | log2 fold change [2] | log2 fold change [3] | log2 fold change [4] | log2 fold change [5] | log2 fold change [6] | log2 fold change [7] | log2 fold change [8] | log2 fold change [9]
1 | IDH3A isoform 2 (UniProt P50213) | 0.132 | -0.572 (active) | -0.084 | 0.135 | -0.017 | 0.039 | -0.052 | 0.164 | – | –
2 | GEMIN2 (UniProt O14893) | – | -0.086 | – | 0.057 | -0.013 | -0.042 | – | – | -0.428 (active) | -0.069
3 | GOLGA6B (UniProt A6NDN3) | -0.069 | – | 0.116 | – | 0.036 | – | – | – | -0.054 | –
4 | GTF3A (UniProt Q92664) | -0.048 | -0.117 | 0.116 | 0.157 | 0.004 | -0.115 | -0.019 | 0.174 | 0.095 | –
5 | GOLGA8R (UniProt I6L899) | 0.377 | -0.394 | -0.019 | 0.078 | -0.008 | -0.049 | -0.097 | 0.302 | – | 0.058
6 | GPNMB (UniProt Q14956) | 0.286 | – | -0.046 | – | – | – | – | – | -0.281 | –
7 | GBA2 (UniProt Q9HCG7) | 0.063 | 0.095 | 0.01 | 0.033 | -0.023 | 0.028 | 0.034 | 0.104 | 0.04 | –
8 | GINS2 (UniProt Q9Y248) | 0.076 | – | -0.045 | – | -0.008 | – | -0.089 | -0.034 | 0.083 | 0.203
9 | HEATR3 (UniProt Q7Z4Q2) | -0.002 | – | 0.013 | – | -0.044 | – | -0.113 | 0.032 | -0.013 | 0.062
10 | GNL3 (UniProt Q9BVP2) | – | -0.562 (active) | – | 0.149 | -0.054 | 0.053 | -0.048 | 0.142 | 0.165 | –
11 | GSE1 (UniProt Q14687) | – | – | – | – | -0.269 | – | – | – | – | -0.048
12 | FBXO9 (UniProt Q9UK97) | -0.017 | – | 0.137 | – | -0.022 | – | -0.098 | -0.037 | – | 0.03
13 | FMR1 (UniProt Q06787) | -0.301 | – | 0.154 | – | – | – | – | – | – | -0.121
14 | HNRNPF (UniProt P52597) | 0.02 | 0.126 | -0.034 | -0.098 | 0.017 | 0.003 | -0.044 | -0.044 | -0.036 | 0.079
15 | HNRNPUL1 (UniProt M0R247) | -0.032 | -0.317 | -0.513 | 0.545 | – | -0.419 | 0.471 | 0.051 | – | –
16 | FOXO3 (UniProt O43524) | 0.026 | -0.007 | -0.079 | 0.027 | – | 0.038 | -0.224 | -0.283 | -0.025 | -0.035
17 | FAT2 (UniProt Q9NYQ8) | 0.115 | – | -0.098 | – | 0.096 | – | -0.166 | 0.186 | 0.26 | 0
18 | FCHO1 (UniProt O14526) | 0.065 | 0.104 | -0.011 | 0.07 | – | -0.061 | -0.005 | -0.029 | -0.032 | -0.144
19 | FIZ1 (UniProt Q96SL8) | – | – | – | – | – | – | – | – | -0.272 | –
20 | H3-3A (UniProt P84243) | 0.085 | – | -0.035 | – | -0.1 | – | 0.049 | -0.218 | – | –
21 | HSPA2 (UniProt P54652) | 0.623 | -0.047 | -0.182 | 0.022 | 0.058 | 0.192 | – | – | – | -0.095
22 | GPS2 (UniProt Q13227) | -0.124 | – | -0.046 | – | 0.05 | – | 0.262 | 0.029 | 0.066 | -0.046
23 | GREB1 (UniProt Q4ZG55) | 0.218 | -0.751 (active) | -0.132 | 0.092 | – | -0.044 | -0.06 | 0.291 | 0 | –
24 | HDAC10 (UniProt Q969S8) | 0.065 | -0.067 | 0.038 | -0.277 | 0.066 | -0.072 | -0.729 (active) | 0.333 | – | 0.045
25 | FGG (UniProt P02679) | – | – | – | – | – | – | – | – | – | -0.05
26 | FCF1 (UniProt Q9Y324) | – | – | – | – | – | – | 0.034 | -0.138 | -0.392 | -0.075
27 | FAT1 (UniProt Q14517) | -0.06 | – | 0.161 | – | -0.08 | – | -0.123 | 0.066 | -0.062 | 0.045

Reference: the supplement of paper PMC10849652
